Mot1-301 SUMO: SUMOylation pathway inhibition by Mot1-301 growth rescue. S. cerevisiae Mot1-301 growth rescue, ATP luminescence, 38.5C; percent above DMSO median, 100 means doubled. growth rescue, % at 18.8 µM. 320,000 compounds, 1% hits. AID 2716;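 active means every valid replicate shows activation above 250% relative to neutral control wells; inactive means the rest, any valid replicate at or below 250%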
Yeast superoxide: yeast age-related superoxide inhibition as caloric restriction mimetic | S. cerevisiae aged cells, superoxide DHE fluorescence; active compounds read low | superoxide response (% of plate mean), % at 10 µM | 330,000 compounds, 0.18% hits | AID 2690;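 active means superoxide response under a set limit, about three screen SD below normal, cut at about 65% in these data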;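 further: yeast aged for seven days with compound at 30 °C before DHE staining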
FAS-TE inh: blocks the thioesterase domain of human fatty acid synthase. recombinant FAS-TE, OMFH fluorogenic substrate, fluorescence endpoint. inhibition, % at 15 µM. 360,000 compounds, 0.67% hits;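 active means compounds whose normalised, plate-corrected inhibition of enzyme fluorescence in the single-dose primary screen is 50% or more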
Target sequence (P49327 whole entry, looked up, the tested form may be a part): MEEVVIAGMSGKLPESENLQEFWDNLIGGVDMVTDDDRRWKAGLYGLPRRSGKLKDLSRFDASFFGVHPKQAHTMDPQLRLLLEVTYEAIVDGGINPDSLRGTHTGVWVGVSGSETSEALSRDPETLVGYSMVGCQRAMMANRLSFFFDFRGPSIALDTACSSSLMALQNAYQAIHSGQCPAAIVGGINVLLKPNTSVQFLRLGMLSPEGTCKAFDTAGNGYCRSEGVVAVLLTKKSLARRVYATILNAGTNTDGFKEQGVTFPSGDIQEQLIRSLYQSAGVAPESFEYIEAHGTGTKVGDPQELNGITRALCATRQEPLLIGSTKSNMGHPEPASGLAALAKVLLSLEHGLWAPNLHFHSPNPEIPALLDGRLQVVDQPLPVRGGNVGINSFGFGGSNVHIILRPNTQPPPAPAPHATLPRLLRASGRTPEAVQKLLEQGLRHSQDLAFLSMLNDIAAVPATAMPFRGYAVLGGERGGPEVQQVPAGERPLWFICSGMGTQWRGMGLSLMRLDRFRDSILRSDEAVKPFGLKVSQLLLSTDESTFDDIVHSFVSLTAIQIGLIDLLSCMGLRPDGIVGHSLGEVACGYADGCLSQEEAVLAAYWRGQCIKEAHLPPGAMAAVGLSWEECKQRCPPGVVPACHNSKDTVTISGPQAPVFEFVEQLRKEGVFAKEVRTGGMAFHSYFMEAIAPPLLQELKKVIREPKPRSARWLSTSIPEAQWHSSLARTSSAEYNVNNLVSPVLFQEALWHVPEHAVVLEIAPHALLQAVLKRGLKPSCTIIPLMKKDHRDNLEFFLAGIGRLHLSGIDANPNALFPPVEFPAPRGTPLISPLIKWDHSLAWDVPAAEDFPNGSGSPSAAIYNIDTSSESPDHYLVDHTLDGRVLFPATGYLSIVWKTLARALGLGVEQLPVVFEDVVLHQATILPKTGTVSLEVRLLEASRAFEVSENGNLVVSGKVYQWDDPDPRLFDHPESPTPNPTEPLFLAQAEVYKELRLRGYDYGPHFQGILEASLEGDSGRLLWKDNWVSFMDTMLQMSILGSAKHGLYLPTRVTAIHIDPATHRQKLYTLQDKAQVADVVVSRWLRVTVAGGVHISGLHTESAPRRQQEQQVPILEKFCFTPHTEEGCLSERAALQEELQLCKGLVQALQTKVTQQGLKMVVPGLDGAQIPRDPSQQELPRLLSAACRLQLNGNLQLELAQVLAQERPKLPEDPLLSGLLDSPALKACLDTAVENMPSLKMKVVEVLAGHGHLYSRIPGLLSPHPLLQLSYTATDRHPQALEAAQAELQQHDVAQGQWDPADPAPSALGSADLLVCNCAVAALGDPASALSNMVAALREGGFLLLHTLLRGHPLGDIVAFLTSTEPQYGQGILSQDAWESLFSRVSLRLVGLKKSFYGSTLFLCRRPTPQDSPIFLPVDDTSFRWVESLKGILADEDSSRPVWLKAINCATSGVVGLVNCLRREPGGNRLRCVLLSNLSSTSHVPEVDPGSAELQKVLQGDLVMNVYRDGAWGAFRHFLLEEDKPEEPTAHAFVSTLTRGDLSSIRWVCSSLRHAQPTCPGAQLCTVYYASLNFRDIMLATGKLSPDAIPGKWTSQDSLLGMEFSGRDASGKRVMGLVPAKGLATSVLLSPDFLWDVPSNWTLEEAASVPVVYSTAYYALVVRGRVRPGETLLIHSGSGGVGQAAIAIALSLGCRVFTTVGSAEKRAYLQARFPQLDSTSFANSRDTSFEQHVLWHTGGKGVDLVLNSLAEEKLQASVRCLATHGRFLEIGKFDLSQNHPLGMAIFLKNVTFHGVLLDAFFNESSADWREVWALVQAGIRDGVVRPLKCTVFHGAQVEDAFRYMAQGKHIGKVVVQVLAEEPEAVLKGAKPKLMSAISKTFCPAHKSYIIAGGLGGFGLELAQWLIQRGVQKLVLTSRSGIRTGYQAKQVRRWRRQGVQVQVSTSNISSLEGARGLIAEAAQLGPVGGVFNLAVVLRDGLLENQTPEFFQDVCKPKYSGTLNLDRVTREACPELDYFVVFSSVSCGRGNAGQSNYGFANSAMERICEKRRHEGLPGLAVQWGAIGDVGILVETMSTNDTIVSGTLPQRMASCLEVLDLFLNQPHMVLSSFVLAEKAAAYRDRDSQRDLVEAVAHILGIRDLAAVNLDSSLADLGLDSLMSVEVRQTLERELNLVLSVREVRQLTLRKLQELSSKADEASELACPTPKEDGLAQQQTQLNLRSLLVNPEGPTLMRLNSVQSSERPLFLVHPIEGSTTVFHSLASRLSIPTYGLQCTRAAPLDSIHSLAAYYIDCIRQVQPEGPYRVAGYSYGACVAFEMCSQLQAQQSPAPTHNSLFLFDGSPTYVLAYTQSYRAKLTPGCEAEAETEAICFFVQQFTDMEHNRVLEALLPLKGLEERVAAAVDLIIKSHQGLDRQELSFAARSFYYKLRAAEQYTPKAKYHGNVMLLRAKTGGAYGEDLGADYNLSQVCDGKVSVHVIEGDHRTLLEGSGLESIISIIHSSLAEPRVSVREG
Cardio protect: modulators protecting cardiomyocytes from myocardial damage | H9c2 cardiomyocytes, H2O2 injury protection, ATPLite, 2 h | protection from H2O2 cell death, % at 20 µM | AID 588492 | 360,000 compounds, 0.63% hits;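 active means compounds giving at least 50% protection of heart cells from peroxide-induced death in the single-dose screen, raw or plate-pattern-corrected value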
MPTP block: blocks calcium-induced mitochondrial swelling; inhibition, % at 10 µM; 360,000 compounds, 1.4% hits; isolated mouse mitochondria, Ca2+ swelling absorbance, 30 min;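 active means inhibition of 50% or more, scaled per plate between neutral and stimulator controls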
aDG glyco up: increases alpha dystroglycan glycosylation; Pro5-aDG cells, alpha-DG glycosylation AlphaScreen (IIH6); 0% Pro5, 100% B10-LARGE cell signal; AID 624168; activation, % at 10 µM; 360,000 compounds, 0.22% hits;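 active means activation of at least 8% versus controls, or a plate z-score of at least 8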;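 further: Pro5 are CHO cells carrying HIG-tagged alpha-DG that lacks glycosylation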
Rh123 counter: Rhodamine 123 counter-screen of mitochondrial pore hits. shares compounds with MPTP block. isolated mitochondria, membrane potential, Rhodamine 123 fluorescence. inhibition, % at 10 µM. 5,000 compounds, 78% hits; in the data active means inhibition above about 22%
MPTP swell DR: MPTP inhibition, dose response swelling confirmation; shares compounds with MPTP block; isolated mitochondria swelling, absorbance; IC50, µM; 780 compounds, 58% hits; in the data active means IC50 below about 20 µM
MPTP counter DR: MPTP inhibitor counter-screen activity, dose response; shares compounds with MPTP block; isolated mitochondria counterscreen, fluorescence read-out; IC50, µM; 780 compounds, 49% hits; in the data active means IC50 below about 80 µM
Of the large screens only hits and unclear results are named; the others gave an inactive call (follow-up assays come after a bar, where shown); ! = a repeat was not active. Only some compounds are listed: those with a hit (about 3.8% of all), similar ones and a draw of the others.

Clc1cccc2c1Sc1ccccc1CC2N1CCNCC1 (stereo not given)	MPTP block 93.1 | Rh123 counter inactive
Cc1sc2ncnc(N3CCN(S(=O)(=O)c4ccc(C(C)(C)C)cc4)CC3)c2c1C	MPTP block 100 | Rh123 counter 100
O=C(Nc1ccc(Cl)c(C(F)(F)F)c1)c1ccco1	MPTP block 80.6 | Rh123 counter 73.5
N#C/C(=N\Nc1cccc(C(F)(F)F)c1)C(=O)c1csc(-c2cccnc2)n1	MPTP block 84 | Rh123 counter 61
Cc1cccc(NC(=O)C2(c3ccccc3)CC2(Cl)Cl)c1 (stereo not given)	none
CCCCc1c(-c2ccccc2OC)ncn1Cc1ccc(Cl)cc1	none (no result: Mot1-301 SUMO, Yeast superoxide, Cardio protect)
COc1ccccc1NC(=O)Cc1csc(NC(=S)Nc2ccccc2)n1	MPTP block 79 | Rh123 counter 71
O=C(Oc1ccc(Cl)cc1)N1CCCCC1	none
O=C(CSc1nc(-c2cccs2)cc(C(F)(F)F)n1)Nc1cc(OCC(F)(F)F)cc([N+](=O)[O-])c1	MPTP block 100 | Rh123 counter 79
Cc1ccc(S(=O)(=O)c2ccc([N+](=O)[O-])cn2)cc1	none
O=C1S/C(=C\c2ccc(O)c([N+](=O)[O-])c2)C(=O)N1c1ccccc1Cl	MPTP block 59.0 | Rh123 counter 71.5
C=CC[n+]1c(-c2ccc(OC)cc2)csc1NNC(=O)Nc1ccccc1	MPTP block 71.2 | Rh123 counter 59.2
O=C(Nc1ccc(N2CCOCC2)cc1)c1csc([C@@H]2C[C@H](O)[C@@H](CO)O2)n1	none (no result: Mot1-301 SUMO, Yeast superoxide)
C=CCn1c(C)cc(C(=O)CSc2nnc3n(CCC)c(=O)c4ccccc4n23)c1C	none (no result: Mot1-301 SUMO, Yeast superoxide)
COc1cccc(C=C2SC(=S)NC2=O)c1	MPTP block 56 (no result: Mot1-301 SUMO, Yeast superoxide) | Rh123 counter 79
O=C(Nc1cccs1)Nc1c(F)c(F)c(F)c(F)c1F	MPTP block 96 | Rh123 counter 84
COc1ccc(C)c2sc(N(CCCN(C)C)C(=O)CS(=O)(=O)c3ccc(F)cc3)nc12	MPTP block 85.4 | Rh123 counter inactive | MPTP swell DR 5.7 | MPTP counter DR inactive
Cc1ccc(NC(C)C(=O)N/N=C/c2ccc([N+](=O)[O-])s2)cc1 (stereo not given)	none
O=C(O)CC(=O)Nc1cc(Cl)ccc1O	none
N#C/C(=C\c1ccc(O)cc1)c1nc2ccccc2o1	MPTP block 87 | Rh123 counter 90
COc1ccc(CCN2C(=O)CCC2(C)c2nnnn2-c2ccc3c(c2)OCCO3)cc1OC (stereo not given)	none (no result: Mot1-301 SUMO, Yeast superoxide, Cardio protect)
O=C(c1cc(Br)ccc1Cl)N1CCN(c2ccc(N3CCOCC3)nn2)CC1	none
CN1CCn2cnc(C(=O)Nc3ccc(CNC(=O)OC(C)(C)C)cc3)c2C1=O	none (no result: Mot1-301 SUMO, Yeast superoxide)
CC1CCN(S(=O)(=O)c2ccc(Oc3ccc([N+](=O)[O-])cc3)cc2)CC1	MPTP block 66.9 | Rh123 counter 70.8
COc1ccc(Cc2nnc(Nc3ccc(Cl)cc3)[nH]c2=O)cc1	MPTP block 84 | Rh123 counter 67
COc1ccc(NC(=O)Nc2nc3ccccc3s2)cc1	MPTP block 64 | Rh123 counter 81
Cc1cc(=O)n(C)c(=O)n1CCCCCCOc1cccc([N+](=O)[O-])c1	MPTP block 57.1 | Rh123 counter 20.5
COc1ccccc1C(=O)Nc1ccnn1C1CCN(C(=O)c2ccoc2C)CC1	none
c1ccc(Cc2noc(CN3CCCC(CN4CCOCC4)C3)n2)cc1 (stereo not given)	none
Cc1cccc(C(=O)NNC2=C(C(=O)C(F)(F)F)CCC2)c1O	MPTP block 93 | Rh123 counter 92
COc1ccc(C(CNC(=O)c2ccc(C)c(S(=O)(=O)Nc3ccccc3OC)c2)N2CCCC2)cc1 (stereo not given)	none
CC(=O)c1ccc(OCc2cc(C(=O)N(C)Cc3cc(C)no3)no2)cc1	none
COCCCn1c(C)cc(C(=O)COC(=O)C23CC4CC(CC(O)(C4)C2)C3)c1C	none (no result: Mot1-301 SUMO, Yeast superoxide)
Cc1ccc(S(=O)(=O)N(C)C)cc1NC(=S)NC(=O)C12CC3CC(CC(C3)C1)C2	MPTP block 60.0 | Rh123 counter 34.6
CCOC(=O)CC1(C)Oc2cc(Cl)ccc2N1S(=O)(=O)c1ccc(C)cc1 (stereo not given)	none (no result: Mot1-301 SUMO, Yeast superoxide, FAS-TE inh, Cardio protect)
CCOc1ccc2nc(NC(=O)Nc3ccccc3)sc2c1	MPTP block 90 | Rh123 counter 74
Cc1ccc2cc(/C=N/NC(=O)c3ccccc3O)c(Cl)nc2c1	MPTP block 61.4 | Rh123 counter 82.3
Cc1csc2ncnc(N3CCN(S(=O)(=O)c4cccc(C(F)(F)F)c4)CC3)c12	MPTP block 97 | Rh123 counter 93
O=S(=O)(c1cccc(NC(=S)N2CCN(c3ccc(F)cc3)CC2)c1)C(F)F	MPTP block 66.9 | Rh123 counter 61.5
Oc1ccccc1CNc1cnc2ccccc2c1	MPTP block 71 | Rh123 counter 59
CC1CCC(NC(=O)C2CCC(CNS(=O)(=O)c3ccc4c(c3)C(C)(C)C(=O)N4C)CC2)CC1 (stereo not given)	none (no result: Mot1-301 SUMO, Yeast superoxide)
CC1(C)CC(=O)C=C(c2ccccc2-c2ccc3cc[nH]c3c2)C1=O	none (no result: Mot1-301 SUMO, Yeast superoxide)
O=C(C1CCCN(Cc2nc(-c3ccc(Cl)cc3)no2)C1)N1CCOCC1 (stereo not given)	none
CC(C)OC(=O)c1ccc2ccc(-c3ccccc3)nc2c1	none (no result: Mot1-301 SUMO, Yeast superoxide)
CCOC(=O)c1c(-c2ccc(C)o2)csc1NC(=O)CSc1nnc(C)s1	none
CCCN(CCC)S(=O)(=O)c1ccc(C(=O)Nc2nc(-c3ccccc3)c(C(=O)OCC)s2)cc1	MPTP block 80 | Rh123 counter inactive | MPTP swell DR 14 | MPTP counter DR 12
Cc1ccc(NC(=O)c2cc(C(=O)c3cc(Cl)ccc3O)cn(-c3ccc(C)cc3)c2=O)cc1	MPTP block 92 | Rh123 counter 85
CC(C)CCN1CCNC(=O)C1CC(=O)N(C)CCCN1CCOCC1 (stereo not given)	none
CCN(CC(=O)Nc1c(F)cccc1F)C(=O)c1cccc(S(=O)(=O)NCc2ccccc2)c1	none
N#Cc1cccc(NC(=S)Nc2ccccc2)c1	MPTP block 82 | Rh123 counter 90
Clc1ccc2c(c1)C(N1CCNCC1)Cc1ccccc1S2 (stereo not given)	MPTP block 83.4 | Rh123 counter inactive
O=C(NNC1=C(C(=O)C(F)(F)F)CCC1)c1cccc(O)c1	none
Cc1ccc(S(=O)(=O)Nc2cccc(Cl)c2)cc1NC(=O)C1CC1	none
CCc1nc2ccc(C(=O)N(CC)CCN(C)C)cn2c1N(CC)CCOC	none (no result: Mot1-301 SUMO, Yeast superoxide)

Screens deposited in PubChem by several laboratories.
